Measurements taken from ChEMBL document CHEMBL3988442, “University of Dundee, Small-Polar-MMV Screening Library” (2021).

target: AMP-activated protein kinase, AMPK (Homo sapiens) (UniProt P54646+O43741+P54619+Q9UGJ0+Q9Y478+Q13131+Q9UGI9); experiment: AMP-dependent Kinase enzyme assay. An in vitro enzyme assay that detects ADP turnover that is directly proportional to AMPK activity. This uses naive AMPK that is activated during the assay with MK-8722; format: functional; design: scale not given: direction of the effect not stated beside the values; conditions: 30 µM

Structure (SMILES)	Percent Effect [%]
Cc1nonc1CNC(=O)C(C)Oc1ccccc1F (stereo not given)	5.55
CNc1nc(C(=O)N2CCCn3nc(C(=O)N4CCCC4)cc3C2)cs1	10.6
CCC(NC(=O)c1cnc(N(C)C)nc1C)c1ccncc1 (stereo not given)	0.963
CCCn1cc(NC(=O)c2cccc(CN3CC[C@H](O)C3)c2)nn1	-5.04
CCc1ccc(C(=O)NC2CCN(c3ccn(C)n3)C2)o1 (stereo not given)	1.78
CCc1nnc(CN2CCc3ccc(S(N)(=O)=O)cc32)o1	5.08
CS(=O)(=O)NCc1cccc(COC2CCCCC2)c1	4.87
CN(c1ncc(S(N)(=O)=O)s1)C1CCc2ccccc2C1 (stereo not given)	5.32
CCN(CC(=O)N(C)C)C(=O)c1ccc(-c2nc(C)cs2)cc1	8.68
CC(C)Oc1ccccc1CNC(=O)N(C)CC(F)F	1.53
COC(=O)c1ccc(Cn2cccc(C(F)(F)F)c2=O)s1	3.31
CN(C)c1ccc(C(=O)N2CCC(c3cc4cnccc4[nH]3)CC2)cc1	20.5
CC(C)c1nnc(CN2CCCc3ccc(S(N)(=O)=O)cc32)o1	0.503
O=C(NC1CCCCC1)N1C[C@H]2CN(c3cnccn3)C[C@@]2(C(=O)O)C1	2.64
COCCS(=O)(=O)NCc1ccc(N(C)C)c(C)c1	6.36
Cc1cc(C[S+]([O-])Cc2ccccc2C)no1 (stereo not given)	5.62
CC(C(=O)N1CCCCC1)N1CCN(c2ncc(Cl)cn2)CC1 (stereo not given)	-3.64
Cc1cc(C(=O)NC2CCN(c3nnc(C)c(C)c3C#N)CC2)no1	-21.4
COc1ccc2c(c1OC)Cc1c-2nc(N)c(C#N)c1C1CCOC1 (stereo not given)	24.3
CCC(C)(CC(=O)OC)NCc1nc(C)no1 (stereo not given)	-1.72
